# Screening data deposited in PubChem by National Center for Advancing Translational Sciences (NCATS).
# HT1080 IDH1KD tx: qHTS for induction of synthetic lethality in tumor cells producing 2HG: qHTS for the HT-1080-IDH1KD cell line | HT-1080 IDH1 knockdown viability, ATP luminescence, 48 h | Potency, µM (highest dose often 46.1 µM), inactives show at the highest dose activity, negative = toxicity, hits mostly cytotoxic | hit rate 2% among 360,000 | AID 686971, 2013;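 note: 0% = DMSO wells and -100% = cell-free medium wells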
#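 Luminescent ATP read-out (CellTiter-Glo, 10 min at room temperature) after 48 h compound exposure at 37 °C gave viability of IDH1-knockdown HT-1080 cells. Activity was normalised to DMSO and cell-free wells, then fitted as concentration-response curves.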
# MCF10A rerep: A quantitative high throughput screen for small molecules that induce DNA re-replication in MCF 10a normal breast cells | MCF 10A DNA re-replication, Hoechst nuclear intensity, 48 h | Potency, µM (highest dose often 46.1 µM), without a hit: at the top dose activity, positive = re-replication, usual class: activators | hit rate 2.9% among 350,000 | AID 624296, 2012; note: % of control where 0% means no effect; nearly all actives have a fitted effect of over 50% in size
# KB-V1 cytotox: qHTS assay for MDR1-selective chemotherapeutics: Primary screen using the drug-selected MDR subline cells KB-V1; KB-V1 MDR cells viability, CellTiter-Glo, 72 h; AID 1347076, 2019; Potency, µM (doses to about 46.1 µM), usual class: cytotoxic; hit rate 3.4% among 400,000; note: % is set by controls: 0 for no effect and ±100 for the full control effect; nearly all actives have a fitted effect of over 60% in size
#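 Compound-treated KB-V1 multidrug-resistant cells, 72 h, 37 degrees C; viability by CellTiter-Glo. Fitted qHTS curves give the values.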
# HT1080-NT tox: qHTS for induction of synthetic lethality in tumor cells producing 2HG: qHTS for the HT-1080-NT fibrosarcoma cell line | hit rate 1.6% among 360,000 | HT-1080-NT fibrosarcoma viability, CellTiter-Glo ATP luminescence, 48 h | Potency, µM (titrated, usually from 46.1 µM), inactives show top-dose activity, negative = less viability, hits mostly cytotoxic | AID 686970, 2013;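 note: NT is the 2HG producing partner of a matched IDH1 knockdown line; 0% = DMSO-treated cells and -100% = media-only wells without cells; nearly all actives have a fitted effect of over 55% in size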
#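 Toxicity toward the 2HG-producing NT line was scored as %Activity, normalised to DMSO and no-cell wells, from CellTiter-Glo luminescence after 48 hours' treatment.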
# KB-3-1 tox: qHTS assay for MDR1-selective chemotherapeutics: Primary screen using the parental adenocarcinoma cell KB-3-1; KB-3-1 viability, CellTiter-Glo ATP luminescence, 72 h; Potency, µM (top dose mostly 46.1 µM), actives largely listed as cytotoxic; hit rate 1.4% among 400,000; AID 1347075, 2019; note: % is set by controls: 0 for no effect and ±100 for the full control effect; nearly all actives have a fitted effect of over 60% in size
#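 KB-3-1 parental drug-naive adenocarcinoma cells in DMEM/10% FBS, incubated 72 h at 37 C with pin-transferred compounds across a concentration series. Viability by CellTiter-Glo luminescence; concentration-response curves fitted after normalization.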
# SW480 rereplic: A quantitative high throughput screen for small molecules that induce DNA re-replication in SW480 colon adenocarcinoma cells. SW480 DNA re-replication, Hoechst DNA content imaging, 48 h. Potency, µM (top dose mostly 46.1 µM), inactives show top-dose re-replication activation, most hits filed as activators. hit rate 1.8% among 340,000. AID 624297, 2012; note: % of control where 0% means no effect; nearly all actives have a fitted effect of over 55% in size
#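 Image-based DNA-content assay: after two days of treatment, nuclei were labelled with the DNA dye Hoechst and imaged, and hits were compounds raising the count of nuclei showing high fluorescence intensity.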
# Numbers without * were called inactive; i = inactive; ? = inconclusive; . = no result given; [ ] = remark or other dose. The list is not random: actives were taken first. Their share in the collection is about 8%. Calls come from the whole dose curve; as a rule, active = well fitted curve in the direction sought with a large enough effect; inconclusive = small, poorly fitted or top-dose-only effect, or another doubt; inactive = no such curve, though single readings can be large; an effect the other way counts as inactive or inconclusive. Potency is the fitted concentration of half-maximal effect.
SMILES,HT1080 IDH1KD tx,MCF10A rerep,KB-V1 cytotox,HT1080-NT tox,KB-3-1 tox,SW480 rereplic
O=C(N/N=C/C(Br)=C\c1ccccc1)c1ccc2nc[nH]c2c1,?,23µM*,i,0%,?,?
Cc1csc(NC(=O)c2cc3c(C)nn(Cc4ccccc4Cl)c3s2)n1,?,10µM*,i,?,i,?
CCCCC(CC)C(=O)Nc1ncc([N+](=O)[O-])s1 (stereo not drawn),18µM*,?,?,?,?,-3%
Cc1cc(C(=O)N2CCN(C/C=C/c3ccccc3)CC2)cs1,-6%,5%,16µM*,-3%,i,-5%
Cc1cccc(N2CCN(C(=O)c3cccc(-n4c(C)nc5cccnc54)c3)CC2)c1C,.,.,?,.,i,.
COc1ccc(CC(N)c2csc(NC(=O)c3cc(C(C)(C)C)nn3Cc3ccccc3)n2)cc1 (stereo not drawn),21µM*,.,?,21µM*,?,.
CCN(CC)CCNC(=O)c1ccc(NC(=O)c2ccc(C(=O)c3ccccc3)cc2)cc1,21µM*,-20%,i,21µM*,i,13%
CC(=O)Nc1cccc(Oc2ncnc3scc(-c4ccc(C(C)C)cc4)c23)c1,?,23µM*,21µM*,?,?,?
Cc1cccc(NC(=O)c2onc3c2CCCC3)n1,?,4%,13µM*,-28%,?,-9%
O=C1NC(CCc2ccccc2)C(=O)N1CCOc1ccccc1 (stereo not drawn),0%,6.5µM*,i,3%,i,-41%
N=c1c(C(=O)NC2CCCC2)cc2c(=O)n3ccccc3nc2n1CC1CCCO1 (stereo not drawn),2%,?,i,-3%,?,?
CS(=O)(=O)N1CCN(c2nc(-c3cccs3)nc3ccccc23)CC1,-22%,.,.,-24%,.,.
Cc1ccc(CNC(=O)CCCCn2c(=O)[nH]c3ccsc3c2=O)cc1,0%,2%,i,0%,i,-3%
Cc1ccc(S(=O)(=O)NNC(=O)c2ccc(C(=O)N(c3ccccc3)c3ccccc3)cc2)cc1,.,.,i,.,i,.
CCOC(=O)CC(=O)CSc1nc2ccc(C)cc2cc1C#N,7.1µM*,23µM*,i,?,i,-1%
COc1cc(C(=O)N/N=C(\Cc2ncc[nH]2)c2ccccc2)cc(OC)c1OC,4.6µM*,18µM*,?,9.2µM*,?,?
Cc1ccc(N/N=C/c2ccncc2)cc1,?,25%,i,?,i,7%
COc1cc(-c2nc(C(=O)NCC3CCCO3)cc3c2[nH]c2ccccc23)cc(OC)c1OC (stereo not drawn),?,?,?,?,i,-3%
COc1ccccc1OCCNC(=O)/C=C/c1ccc([N+](=O)[O-])cc1,-1%,-72%,15µM*,7%,i,-28%
O=C1[C@H]2CCCC[C@H]2C(=O)N1CCCCN1CCN(c2nsc3ccccc23)CC1,?,?,i,23µM*,?,?
CC(=O)c1cccc(S(=O)(=O)N2CCN(c3nc(-c4cccs4)nc4ccccc34)CC2)c1,.,.,i,.,i,.
CCOC(=O)c1c(NC(=O)/C=C/c2ccc(C)cc2)sc(C(C)=O)c1C,.,.,?,.,i,.
Cc1ccc(C)c2c1NC(C(=O)O)C1CC=CC21 (stereo not drawn),.,.,?,.,i,.
COc1ccccc1/C=C/c1onc(C)c1S(=O)(=O)N1CCC(C(=O)NC2CCCCCC2)CC1,17%,9%,i,4%,i,-6%
Cc1ccn2c(NC3CCCCC3)c(-c3ccc(SC4CCCCC4)cc3)nc2c1,2%,.,18µM*,9%,?,.
SMILES,HT1080 IDH1KD tx,MCF10A rerep,KB-V1 cytotox,HT1080-NT tox,KB-3-1 tox,SW480 rereplic
Cc1nc2c(ccc3nc(NC(=O)C4CC4)sc32)s1,?,11%,21µM*,?,?,?
O=C(Nc1ccc(N2CCN(C(=O)c3ccco3)CC2)cc1)c1ccc2c(c1)OCO2,?,-179%[0.0737 µM],i,-17%,5.8µM*,?
CCOc1ccccc1NC(=O)c1nc(S(=O)(=O)Cc2ccccc2)ncc1Cl,-5%,4.1µM*,?,3%,?,27%
CCOC(=O)c1c(C)sc(-c2c(-c3ccc(OC)c(F)c3)[nH]c3c2c(=O)[nH]c(=O)n3C)c1O,.,.,i,.,i,.
COc1cc(SC)ccc1C(=O)Nc1nc2ccccc2[nH]1,1.5µM*,10%,?,1.6µM*,2.9µM*,-2%
COc1ccc2nc(NC(C)=O)sc2c1,4%,16%,i,2%,i,-4%
Cn1c(Cc2ccccc2)nnc1SCC(=O)N1CCCCC1,9%,0%,i,-2%,i,-15%
COc1ccc(CCNC(=O)c2cnc3sc(N4CCC(C)CC4)nn3c2=O)cc1OC,.,.,i,.,i,.
CC(C)CCNC(=O)c1cc(-c2ccco2)nc2ccccc12,-2%,8%,9.2µM*,0%,i,-1%
O=C(NNc1ccc([N+](=O)[O-])cc1)c1ccco1,-9%,1%,i,-1%,i,-9%
Cc1cccc(N2CCN(S(=O)(=O)c3ccc4c(c3)C(C)(C)C(=O)N4C)CC2C)c1 (stereo not drawn),0%,1%,i,-16%,i,-7%
N=C(N)SCc1ccc(Cl)c2ccccc12,-9%,?,23µM*,-14%,i,-6%
CC(=O)Nc1ccc(NC2=CC(=O)c3ccccc3C2=O)cc1,?,-1%,i,?,i,4%
CCCN1C(=O)C(NC(=O)c2ccccc2OC)(C(F)(F)F)C(C(=O)OC)=C1C (stereo not drawn),.,.,i,.,i,.
CCSC1(SCC)N=C(N)C2(C#N)C(c3ccccc3)NC3=C(CCC3)C12C#N (stereo not drawn),17%,-5%,i,2%,i,-1%
Cc1cccc(N2CCN(C(=S)Nc3ccc4nc(N5CCN(C)CC5)cc(C)c4c3)CC2C)c1 (stereo not drawn),-3%,18µM*,i,-11%,?,18µM*
